Test results reported in PubChem BioAssay AID504648 (National Center for Advancing Translational Sciences (NCATS), 2011).
In all, about 390,000 compounds went through this assay and about 610 (0.16%) were called active. Entries that show only a call come without a potency. About 4% were inconclusive and are not listed. The call rests on the fitted dose curve; in most records, active means well fitted inhibition curve with a large enough effect; inconclusive means small, poorly fitted or top-dose-only effect, or effect the other way, or another doubt; inactive means no such curve, though single readings can be large or run the other way. The sample as a whole holds a higher share of actives than the screen did.

Assay: Nrf2 qHTS screen for inhibitors: counterscreen for cytotoxicity
Settings: A549 ARE-Fluc cells, CellTiter-Fluor viability, 18-24 h; series mostly up to 46 µM
Description: NIH Molecular Libraries Probe Production Network [MLPCN]
NIH Chemical Genomics Center [NCGC]
Assay Provider: Shyam Biswal, Johns Hopkins University
Nrf2 is a transcription factor that maintains cellular redox homoestasis and protects cells from xenobiotics. Nrf2 binds to the antioxidant response element (ARE) to induce gene expression of a broad spectrum of genes that encode for antioxidants. […] Finding a small molecule that act as an inhibitor of Nrf2 function would represent a novel therapeutic target that could lead to improvement in survival of patients undergoing chemo- and/or radio- therapy.
So here we implemented a counterscreen to weed out the cytotoxic compounds.
1. Shibata, T., et al., Genetic Alteration of Keap1 Confers Constitutive Nrf2 Activation and Resistance to Chemotherapy in Gallbladder Cancer. Gastroenterology, 2008.
2. Sjoblom, T., et al., The consensus coding sequences of human breast and colorectal cancers. Science, 2006. 314(5797): p. 268-74.
NCGC Assay Protocol Summary:
A concentration-response assay was performed with A549 ARE_Fluc cells which are suspended in 5% FBS OPTI-MEM. Five uL were dispensed into 1536-well white TC-treated plate using the Kalypsys dispenser to achieve a density of 5000 cells/well in all columns except column 1. The plate is incubated at 37deg C at 5% CO2 for 2 hours before 23 nL of compounds are added with the Kalypsys pin tool equipped with a 1,536-pin array containing 10-nL slotted pins (FP1S10, 0.457-mm diameter, 50.8 mm long; V&P Scientific). The control compounds Budesonide and Staurosporine are both added at a concentration of 2mM and Budesonide is also added as a 1:10 titration, starting at 200uM, to achieve dose-response. After an 18-24 hour incubation at 37deg C at 5% CO2, 5ul of medium is added to column 1. Afterwards 1ul of 5x of CellTiter-Fluor (Promega) is added to every well. The plate is then incubated at 37deg C at 5% CO2 for 30 minutes before they are read on the ViewLux (Perkin Elmer) for a fluorescent read Ex=405(10)/Em=525(10) for a 3 second exposure, 2x binning, and high gain. Then 3 uL of 3x BugLite is dispensed into all wells and the plate is incubated at ambient room temperature for 15 minutes. Afterwards another ViewLux read is performed using the clear filter to get a luminescent read with the settings of 40 second exposure, 2x binning, and high gain. Cytotoxicity is assessed through the first fluorescent read and then biochemical activity against Nrf2 is measured in the luminescent read.
Potency means the concentration at half of the fitted maximal effect.

Compound | Potency
O=S(=O)(Nc1cccc2cccnc12)c1cccc2cccnc12 | inactive
CCN(CC)CCC(c1ccc2c(c1)OCO2)c1c(OC)cc(OC)c2c(-c3ccccc3)cc(=O)oc12 (centres undefined) | inactive
O=C(NC(c1ccco1)c1cc(Cl)c2cccnc2c1O)c1ccccc1 (centres undefined) | inactive
Cc1ccc(Nc2c(-c3ccc(N(C)C)cc3)nc3nc[nH]n23)cc1 | inactive
COc1cc(/C=N/NC(=O)Nc2ccccc2)ccc1OCCOc1ccccc1C | 5.8 µM (active)
CCOc1cc(-c2nnc(SCC(=O)NC3CCCC3)nc2-c2ccc(OC)c(OCC)c2)ccc1OC | inactive
O=C(CSc1nnc(-c2ccccc2F)o1)Nc1cccc(C(F)(F)F)c1 | inactive
CCCS(=O)(=O)N1CCC(n2c(C(F)(F)F)nc3cccnc32)CC1 | inactive
CCn1cc(/C=C2/SC(=S)NC2=O)c(C)n1 | 18.4 µM (active)
Cc1ccc(-c2nc(=N)sn2Cc2ccccc2)cc1 | inactive
Cc1noc(C)c1-c1ccc2ncnc(NCc3ccc(F)c(F)c3)c2c1 | inactive
Cc1cccc(NC(=O)c2ccc3nc(C(C)C)oc3c2)c1C | inactive
COc1ccc(C2=Nn3c(nnc3-c3ccccc3O)SC2)cc1 | inactive
O=C1CCc2cc(S(=O)(=O)Nc3cccc(Oc4ccccc4)c3)ccc2N1 | inactive
Cc1ccc(S(=O)(=O)N2CCN(c3nc(-n4cnc5ccccc54)nc4ccccc34)CC2)cc1 | inactive
CC(/C=C/c1ccco1)=N/NC(=O)C1COc2ccccc2O1 (centres undefined) | inactive
CCCCCCC1(C)NC(c2ccc3c(c2)OCO3)=CC(c2ccccc2O)N1 (centres undefined) | inactive
O=C1Nc2ccc(Br)cc2/C1=N/N=C/C1=C(N2CCOCC2)C(=C\c2ccccc2)/CC1 | 18.4 µM (active)
COc1ccc(C2Nc3ccc(NC(=O)COC(C)=O)cc3C(=O)N2Cc2ccccc2)cc1COc1ccc(NC(C)=O)cc1 (centres undefined) | inactive
C/C(Cc1ccccc1)=N\NC(=O)CNC(=O)c1ccccc1Cl | inactive
O=C(NNC(=O)c1cccc(S(=O)(=O)Nc2ccc(Cl)cc2)c1)c1ccc(=O)[nH]c1 | inactive
CN(C)c1ccc(C(=O)NCC(=O)OC(C(=O)Nc2cc(C(F)(F)F)ccc2Cl)c2ccccc2)cc1 (centres undefined) | inactive
Cc1ccc(S(=O)(=O)NC(N)=NCCC[C@@H](NC(=O)CNC(=O)c2ccccc2)C(=O)Nc2cc(C(F)(F)F)ccc2Cl)cc1 | inactive
COc1ccc(C2Nc3ccccc3C(=O)N2Cc2ccccc2)cc1COc1ccc(C(N)=O)cc1 (centres undefined) | inactive

Compound | Potency
COc1ccc(C2Nc3ccccc3C(=O)N2Cc2ccc(Cl)cc2)cc1COc1ccc(NC(C)=O)cc1 (centres undefined) | inactive
COc1ccc(C2/C=C\CN(Cc3ccco3)C(C)C(=O)N2Cc2ccc(F)cc2)cc1 (centres undefined) | inactive
COc1ccccc1CNc1ccc(-c2nc(-c3ccccc3C)no2)cc1[N+](=O)[O-] | inactive
CC(Nc1ncnc2ccc(-c3ccc4c(c3)OCO4)cc12)c1ccco1 (centres undefined) | inactive
O=C1C[C@@H](c2ccc3ccccc3c2)N1S(=O)(=O)c1ccccc1[N+](=O)[O-] | inactive
COCC(C)NCc1cc(Br)ccc1OC (centres undefined) | inactive
CCCS(=O)(=O)Nc1cccc(-c2cn3ccsc3n2)c1 | inactive
COc1cc(C(CCN2CCN(c3ccccc3)CC2)c2c(OC)cc(OC)c3ccc(=O)oc23)cc(OC)c1OC (centres undefined) | inactive
N#CN1CCC(NC(=O)c2ccc(F)cc2)CC1 | inactive
COc1cccc2c1C(=O)c1c(O)c3c(c(O)c1C2=O)CC(O)(C(C)=NNC(=O)c1ccc(Cl)c(Cl)c1)CC3OC1CC(N)C(O)C(C)O1 (centres undefined) | 11.6 µM (active)
Cc1ccc(C(=O)Nc2nc(-c3ccccc3)ns2)cc1 | inactive
OC[C@@H]1O[C@H](n2cnc3c(SCc4ccccc4)ncnc32)[C@H](O)[C@H]1O | inactive
Cc1noc(C)c1-c1ccc2ncnc(NCc3ccc4[nH]ccc4c3)c2c1 | inactive
O=C(Nc1cccc(S(=O)(=O)Nc2ccc(Cl)cc2)c1)c1ccc2c(c1)OCCO2 | 16.4 µM (active)
CN1CCOc2cc(S(=O)(=O)N3CCN(S(=O)(=O)c4c(F)cccc4F)CC3)cnc21 | inactive
Cc1cc2nc(NC(=O)c3ccc(S(=O)(=O)N4CCOCC4)cc3)sc2cc1C | inactive
C=CC(=O)Nc1ccc(Nc2ccnc(Nc3ccc(N4CCN(C)CC4)cc3)n2)cc1 | 9.2 µM (active)
CC1CC(=NNC(=O)C2COc3ccccc3O2)CC(C)(C)C1 (centres undefined) | inactive
COc1ccc(N2CCN(S(=O)(=O)c3ccc4c(c3)CC(=O)N4)CC2)cc1 | inactive
COc1ccc(Cn2c(=O)[nH]c3cc(C(=O)N4CCN(C(=O)c5ccco5)CC4)ccc3c2=O)cc1 | inactive
Cc1ccc(-c2nc(CS(=O)(=O)CC(=O)NCc3ccccc3Cl)c(C)o2)cc1 | inactive
CC(C)c1ccc(NC(=O)Cn2c3ncccc3c(=O)n2-c2ccccc2)cc1 | inactive
OCCNc1ncnc2oc(-c3ccco3)c(-c3ccco3)c12 | inactive
COc1ccc(-c2nc(=N)sn2-c2ccccc2)cc1 | inactive

Compound | Potency
O=C1CCCC2=C1[C@@]1(CCC(c3ccccc3)C1)N=C(Nc1nc3ccccc3o1)N2 (some centres undefined) | inactive
COc1cc(F)c(S(=O)(=O)N2CCCN(S(=O)(=O)c3ccc(N)cc3)CC2)c(F)c1 | inactive
O=S(=O)(c1ccc2c(c1)OCCO2)N1CCN(S(=O)(=O)c2cc(F)ccc2F)CC1 | inactive
COc1cccc(NC(=O)Nc2ccc3c(c2)N(C)C(=O)c2ccccc2S3)c1 | inactive
Cc1cc2c(s1)c1cnn(Cc3cc(F)c(Cl)cc3Cl)c(=O)c1n2C | inactive
COc1ccc(C(CCN2CCOCC2)c2c(OC)cc(OC)c3c2OC(=O)CC3c2ccc(OC)cc2)cc1 (centres undefined) | inactive
CCOc1ccccc1NC(=O)CN1CCCN(Cc2cccc(Cl)c2)S1(=O)=O | inactive
Cc1ccc(C(=O)NC2CCN(C#N)CC2)cc1 | inactive
COC(=O)Cc1csc(/N=C/c2c(O)n(-c3cccc(C(F)(F)F)c3)c(=O)c3ccccc23)n1 | inactive
CCO/C=C1\C(=O)N(c2ccc(OCC)cc2)C(=O)c2ccccc21 | inactive
COc1ccc(C2CC(O)(c3ccccc3)Oc3cc(C)cc(C)c32)cc1 (centres undefined) | inactive
COc1ccc(S(=O)(=O)N2CCCC(C(=O)Nc3ccc(NC(=O)c4ccccn4)cc3)C2)cc1 (centres undefined) | inactive
Cc1ccc(C)c(CN2C(=O)c3ccccc3S(=O)c3ccc(C(=O)N4CCOCC4)cc32)c1 (centres undefined) | inactive
O=C1CN(Cc2ccccc2)S(=O)(=O)c2ccccc21 | inactive
Cc1ccc(S(=O)(=O)NC(C(=O)N2CCOCCOCCOCCOCC2)c2ccccc2)cc1 (centres undefined) | inactive
CCN1C(=O)c2ccccc2Sc2ccc(NC(=O)Cc3ccc(OC)cc3)cc21 | inactive
COc1ccc(NC(=O)CSc2nc3ccccc3n2CC(=O)N2CCCCC2C)cc1 (centres undefined) | inactive
CC[n+]1cc(C)ccc1/C=C/c1ccc(N(C)C)cc1 | 9.2 µM (active)
COc1ccc(-c2ccc(OC)c(C3C4C=CCC(C)C4C(=O)N3Cc3ccccc3)c2)cc1C (centres undefined) | inactive
CCN(CC)C(=O)CSc1nc2ccsc2c(=O)n1Cc1ccccc1Cl | inactive
CN(C)c1ccc(Nc2c3c4c(cccc4n(C)c2=O)C(=O)c2ccccc2-3)cc1 | 14.6 µM (active)
C=C1CCN(C(CC(C)C)C(=O)N2CCOCC2)S(=O)(=O)c2ccccc21 (centres undefined) | inactive
CNC(=O)[C@]1(C(F)(F)F)C[C@H](CCc2ccccc2)CCCO1 | inactive
COc1cc(NC(=O)c2[nH]cnc2C(N)=O)cc(C(=O)Nc2cccc(C(F)(F)F)c2)c1 | 20.6 µM (active)

Compound | Potency
Cc1nc(N2CCOCC2)c2c(C(=O)NCc3cccc(Cl)c3)c(C)oc2n1 | inactive
Cc1c(N=Nc2ccc(N(C)C)cc2)c(=O)n(-c2ccccc2)n1C | 18.4 µM (active)
COc1ccc(-c2nnc(SCC(=O)Nc3ccccc3C)o2)cc1OC | inactive
CC(=NNC(=S)N1CCCCCC1)c1ccccn1 | 20.6 µM (active)
Cc1ccc(CN2CCCn3nc(C(=O)NCc4ccccc4Cl)cc3C2=O)cc1 | inactive
CCOc1ccc(N=Cc2c(O)n(-c3cccc(C)n3)c(=O)c3ccccc23)cc1 | 18.4 µM (active)
Cc1ccc(NS(=O)(=O)c2ccc(C(=O)NCCCN3CCOCC3)cc2)cc1 | inactive
CCCN1CCC(=O)N(C(CSc2ccc(C)cc2)Cc2ccccc2)CC1 (centres undefined) | inactive
O=C(CNC(=O)c1ccc(Cl)c(C(F)(F)F)c1)OC(C(=O)Nc1cc(C(F)(F)F)ccc1Cl)c1ccccc1 (centres undefined) | inactive
C/C(=N/NC(=O)CSc1ccccn1)c1ccc([N+](=O)[O-])cc1 | inactive
COc1cc(OC)c2c(c1C(CCN1CCCCC1)c1ccc(N(C)C)cc1)OC(=O)CC2c1ccc(N(C)C)cc1 (centres undefined) | inactive
CCN1/C(=C\c2ccc3ccccc3[n+]2CC)Sc2cc(C)ccc21 | 23.1 µM (active)
Cc1ccccc1OCCSc1nc2ccc(NC(=O)c3ccco3)cc2s1 | inactive
CCOc1ccc(Br)cc1S(=O)(=O)Nc1cccc(S(=O)(=O)N(CC)CC)c1 | inactive
C=CCCN(C(Cc1ccccc1)C(=O)OC)S(=O)(=O)c1cc(Br)ccc1Br (centres undefined) | inactive
O=S(=O)(c1cccc(C(F)(F)F)c1)N1CCN(c2nc(-c3cccs3)nc3ccccc23)CC1 | inactive
CCOc1ccc(-c2n[nH]c3c2C(c2ccccc2OC)N(c2ccc(Br)cc2)C3=O)cc1 (centres undefined) | inactive
CCOC(=O)C1CCN(c2ncnc3c2c(-c2ccccc2)cn3-c2cccc(C)c2)CC1 | inactive
O=C1CSC2(C(=O)N(Cc3ccccc3)c3ccccc32)N1c1cccc(F)c1 (centres undefined) | inactive
O=C1NS(=O)(=O)c2ccccc21 | inactive
COc1ccc(-c2nc(S(=O)(=O)c3ccccc3)c(N3CCCCC3)o2)cc1 | inactive
CCOC(=O)c1c(C)[nH]c2c1-c1ccccc1C(=O)C2=O | 23.1 µM (active)
